High-throughput results deposited in PubChem by National Center for Advancing Translational Sciences (NCATS).
D2 ag-1 – Beta-Arrestin HTS for Positive Allosteric Modulators of the Human D2 Dopamine Receptor: Agonists; activation, % (concentration not given with the values); DiscoveRx PathHunter D2 beta-arrestin, luminescence, 90 min; 100% = 57 uM dopamine signal; D(2) dopamine receptor (Homo sapiens), P14416; hit rate 0.084% among 360,000; in the data active means activation above about 40%; inconclusive means between about 15% and that limit
Target sequence (P14416 whole entry, looked up): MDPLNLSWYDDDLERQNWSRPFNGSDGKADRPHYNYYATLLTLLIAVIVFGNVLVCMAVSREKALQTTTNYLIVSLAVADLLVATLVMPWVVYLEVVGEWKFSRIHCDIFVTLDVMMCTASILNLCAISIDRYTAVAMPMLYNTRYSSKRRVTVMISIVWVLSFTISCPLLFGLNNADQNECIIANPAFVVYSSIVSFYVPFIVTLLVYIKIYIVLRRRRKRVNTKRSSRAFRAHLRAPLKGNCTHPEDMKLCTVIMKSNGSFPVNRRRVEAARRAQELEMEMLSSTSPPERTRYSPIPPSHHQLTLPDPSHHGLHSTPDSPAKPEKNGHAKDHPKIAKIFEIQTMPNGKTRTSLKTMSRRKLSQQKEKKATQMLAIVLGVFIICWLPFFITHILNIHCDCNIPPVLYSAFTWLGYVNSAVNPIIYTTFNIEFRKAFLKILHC
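DiscoveRx PathHunter D2 beta-arrestin cells (2,100/well) attached overnight, then compound-stimulated 90 min at 37 C in HBSS/10 mM HEPES/0.1% Tween-20 buffer; beta-galactosidase complementation read by luminescence after 1 h at ambient temperature. Dopamine 57 uM final (EC100) as control.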
D2 antag – HTS Assay for Allosteric Antagonists of the Human D2 Dopamine Receptor: Primary Screen for Antagonists. hit rate 2% among 340,000. HEK293 TREx D2 cells, calcium flux, dopamine EC80. AID 485344, 2010. inhibition, % at 10 µM. D(2) dopamine receptor (Homo sapiens), P14416; in the data active means inhibition above about 30%; inactive means below that, where a call was filed; further: 0% is about no effect
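Dopamine at EC80 is the agonist stimulus; test compounds precede it by 180 s. Calcium flux read kinetically in a force-coupled, inducible HEK293 T-REx D2 cell line.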
D2 ag-2 – HTS Assay for Allosteric Agonists of the Human D2 Dopamine Receptor: Primary Screen for Agonists. activation, % at 2 µM. HEK293 T-REx D2 cells, calcium flux agonist mode. D(2) dopamine receptor (Homo sapiens), P14416. hit rate 0.53% among 340,000;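 active means activation over 3 SD above normal in the single-dose calcium agonist read, cut at about 30% in these data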; further: 0% is about no effect
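HEK293 Trex D2 cells, tetracycline-induced, o/n 30 C 5% CO2; no-wash Ca dye, RT 30–90 min; 10-cycle baseline, 23 nl cpd added, kinetic Ca read 180 s; agonist hits = positive Ca response.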
D2 PAM-1 – Beta-Arrestin HTS for Positive Allosteric Modulators of the Human D2 Dopamine Receptor: Potentiators; hit rate 0.23% among 360,000; DiscoveRx D2 beta-arrestin cells, luminescence, 90 min; 100% = 57 uM dopamine signal; potentiation, % (concentration not given with the values); D(2) dopamine receptor (Homo sapiens), P14416; in the data active means potentiation above about 50%; inconclusive means mostly about 30% to 49%
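D2 cells co-treated with compound plus 50 nM dopamine (EC20) for 90 min at 37 deg C to detect potentiation. Beta-arrestin recruitment was read as enzyme-fragment luminescence after 1 h at ambient temperature. Full response was set by 57 uM dopamine.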
D2 PAM-2 – HTS Assay for Positive Allosteric Modulators of the Human D2 Dopamine Receptor: Primary Screen for Potentiators. D(2) dopamine receptor (Homo sapiens), P14416. HEK293 T-REx D2, calcium flux, EC20 dopamine potentiation. potentiation, % at 10 µM. hit rate 0.34% among 340,000;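 active means potentiation over 3 SD above the plate norm, cut at about 30% in these data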; further: 0% is about no effect
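Potentiation of an EC20 dopamine calcium response is measured in a force-coupled, tetracycline-inducible Hek293 Trex D2 line. Compound-only kinetic reads over 180 s flag agonists before dopamine addition.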
An asterisk follows results filed as active; ? = inconclusive; . = no result given. An excerpt weighted towards active compounds, which were near 2.4% of everything screened.

SMILES | D2 ag-1 | D2 antag | D2 ag-2 | D2 PAM-1 | D2 PAM-2
O=C(NC(=S)Nc1ccc2oc(=O)ccc2c1)c1cccc(Cl)c1 | -3.7 | 30.4* | 0.4 | -7.0 | -2.0
O=C1CCNc2cc3ccccc3cc21 | 14.9 | 5.9 | -0.5 | 55.4* | 28.1
CSc1ccc2c(c1)N(CCC1CCCCN1C)c1ccccc1S2 (centres undefined) | -3.5 | 98.1* | 1.5 | -30.7 | -28.6
Cc1cccc(NC(=O)c2nc[nH]c2C(=O)N2CCc3ccccc3C2)c1 | -1.3 | 85.9* | -0.1 | -25.1 | -27.5
CCOc1ccccc1N1C(=O)CC(N(O)c2ccccc2)C1=O (centres undefined) | ? | -12.8 | 0.8 | 4.4 | 27.0
O=C(CSc1ccc2ccccc2c1)NCCc1ccc(O)c(O)c1 | 100.0* | 51.2* | 32.2* | ? | -17.5
CCCC(O)c1nc2ccccc2n1CCCCOc1ccc(OC)cc1 (centres undefined) | . | . | . | . | 0.9
O=C(C#Cc1ccccc1)Nc1ccc(F)cc1 | 0.3 | 46.7* | -0.3 | -24.2 | -19.0
CCn1c(=O)c([N+](=O)[O-])c(NCCN(C)C)c2ccccc21 | 4.7 | 59.2* | -0.2 | -15.2 | -20.9
COC(=O)CCN(c1ccccc1)C(CNS(=O)(=O)c1ccccc1)c1ccccc1 (centres undefined) | . | . | -1.1 | . | 17.1
O=C(Nc1nccs1)c1cccc(N2C(=O)c3cccc4c([N+](=O)[O-])ccc(c34)C2=O)c1 | 14.0 | -1.0 | 5.7 | 74.5* | 5.8
Cc1cc(NC(=O)c2ccc(NC(=O)CCS(=O)(=O)c3cccs3)cc2)ccc1Br | . | . | . | . | -1.1
O=C(Cn1cccc1C(=O)c1ccccc1)NCCCN1CCOCC1 | -0.7 | 4.2 | 0.6 | -20.9 | -5.9
Cc1ccc(SCCNS(C)(=O)=O)cc1 | -1.4 | -11.7 | -0.1 | -16.1 | 35.9*
Cc1ccc(C(=O)NC(C)C(c2cccs2)N2CCCC2)s1 (centres undefined) | 6.6 | -4.0 | 0.4 | -18.6 | 32.7*
Cc1ccc(-c2cc(C(=O)Nc3cc(C(=O)O)ccc3C)c3ccccc3n2)cc1 | -2.3 | -29.6 | 0.1 | 4.8 | 31.6*
O=C(O)c1cc(NS(=O)(=O)c2ccc3ccccc3c2)ccc1O | -2.8 | 10.5 | 0.1 | -22.5 | 6.9
CN(C)CCCNc1nc2cc(-c3ccc(F)cc3)sc2c(=O)n1C | -7.1 | . | . | -11.4 | .
CC1(C)CC(=O)C2=C(C1)OC(N)=C(C#N)C21CCN(Cc2ccccc2)CC1 | 2.4 | -15.7 | 3.0 | -22.3 | 6.6
COc1ccc(C(=O)NCCCNC(=O)c2cnccn2)cc1Br | -2.8 | 15.6 | -0.4 | -2.1 | 5.3
O=C1CN(C(=O)/C=C/c2ccc(Br)cc2)CCN1 | -0.6 | . | . | -2.7 | .
Cc1ccc(C)c(-c2nnc(NC(=O)c3ccco3)o2)c1 | -3.5 | 40.5* | 1.0 | -8.8 | -5.7
Cc1ccc(C(=O)Nc2c(C(=O)N3CCOCC3)cnn2-c2ccccc2)cc1 | -2.9 | -30.8 | -0.9 | -7.9 | 32.6*
O=C(/C=C/c1cccc(F)c1)NC1CCN(Cc2ccccc2)CC1 | -2.7 | 56.4* | -1.4 | -18.1 | -25.1
COc1ccc(/C(N)=N/OC(=O)c2c(-c3ccccc3Cl)noc2C)cc1OC | ? | -16.2 | -0.3 | 56.5* | 4.4
C=C1CC(C)OC(c2ccccc2OCC(O)CN2CCCCC2)C1 (centres undefined) | -1.3 | 65.1* | 0.3 | 5.2 | -7.6
C=CCn1c(Oc2cc(C)ccc2C)nc2c1c(=O)n(C)c(=O)n2C | 0.4 | 30.0* | -0.6 | 16.4 | 14.8
Cc1onc(-c2c(Cl)cccc2Cl)c1CO/N=C(\C#N)c1c(Cl)cccc1Cl | -3.6 | 30.1* | 1.0 | -3.6 | -2.9
